# Dicer processing: blocks human Dicer maturation of pre-miR-21 | actives 6% (n = 47,000) | cat-ELCCA pre-miR-21 Dicer processing, chemiluminescence; active compounds read high | z-score at 25 µM | Q9UPY3 | AID 1347074; in the data active = z-score above about 3, passing the limit was not always enough;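 note: plate controls were vehicle for no effect and no enzyme for full effect; higher signal means more uncleaved substrate so more Dicer inhibition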
# * marks the source's active call; other numbers are inactive results. This excerpt belongs to a sample that is enriched for hits.
SMILES,Dicer processing
COc1cccc2c1OC(c1ccc(F)cc1)N1N=C(c3ccccc3O)CC21 (centres undefined),8.55*
Cc1cc(Oc2nc3c(c(=O)n(C)c(=O)n3C)n2C)cc(C)c1Cl,3.76*
CC(=O)NNc1ncnc2cc(-c3ccc(C(C)(C)C)cc3)sc12,-0.05
S=c1[nH]nc(Cn2nnc3ccccc32)o1,-1.38
CCOC(=O)CNC(=O)COc1ccccc1,0.07
O=C(O)c1nnc(Cl)c2ccccc12,0.53
CC1(C)CC(=O)C2=C(C1)Nc1cc3c(cc1C2c1ccc(Cl)cc1)OCO3 (centres undefined),2.53
O=C(Nc1ccc(N2C(=O)c3cccnc3C2=O)cc1)c1ccco1,-1.3
COCCCNC(=S)Nc1c(Cl)cccc1Cl,-4.48
CC(C)OC(=O)c1cc2nc(-c3ccccc3)cc(C(F)(F)F)n2n1,-0.06
CCCCc1ccc(-c2nc3ccccc3c(=O)o2)cc1,0.32
Cc1ccc(S(=O)(=O)Nc2ccnn2C)cc1,-1.06
CC1CCCC(C)N1C(=O)c1cc2nc(-c3cccs3)cc(C(F)(F)F)n2n1 (centres undefined),-0.7
CSC(=S)N(C)NC(=O)Nc1c(-c2c(Cl)cccc2Cl)noc1C,-0.93
Cn1c(-c2ccc(Br)cc2)cnc1NCc1cccc(F)c1,2.51
Cc1ccc(S(=O)(=O)NC(=O)NCCNc2ncc(C(F)(F)F)cc2Cl)cc1,-1.59
Cc1ccc2nc(-c3cc(N)ccc3Cl)oc2c1,4.01*
c1cc(-c2nc3c4c5c(sc4ncn3n2)CCCCC5)ccn1,0.59
O=C(CSc1nc2ccccc2nc1N1CCCCC1)N1CCN(c2ccccc2)CC1,4.92*
O=[N+]([O-])c1c(Nc2ccc(Cl)cc2)ccc2nsnc12,1.6
O=C(Nc1cccc(Cl)c1)N1CCN(c2nsc3ccccc23)CC1,-0.99
O=C(O)C1C2C=CC3(CN(c4ccccc4)C(=O)C13)O2 (centres undefined),1.47
Cc1c(Cl)c([N+](=O)[O-])nn1CC(=O)Nc1c(F)cc(F)cc1Br,-0.5
CCCCCc1ccc(-c2nc(SCC(=O)c3ccccc3)n[nH]2)cc1,5.65
CCC(Nc1nc(-c2ccccc2)nc2ccccc12)C(=O)O (centres undefined),-1.07
SMILES,Dicer processing
COc1ccc(C2Nc3ccc4ccccc4c3C3=C2C(=O)CC(C)(C)C3)cc1 (centres undefined),2.35
CC(C)(C)c1ccc(C2CC(=O)C=C(O)C2)cc1 (centres undefined),0.07
Cc1c2occ(-c3ccc(F)cc3)c2cc2c1oc(=O)c1ccccc12,4.15*
Oc1ccccc1CNc1nc2c(s1)CCc1ccccc1-2,4.27*
Cc1ccc(C)c(C2Nc3ccccc3NC3=C2C(=O)CC(c2cccs2)C3)c1 (centres undefined),3.37*
COc1ccc(-c2nc3c4c5c(sc4ncn3n2)CCCC5)cc1,0.04
CCOCCOC(=O)C1=C(C)NC2=C(C(=O)CC(c3ccccc3)C2)C1c1ccc(CC)cc1 (centres undefined),-0.06
O=C(O)CCCC(=O)N1N=C(c2ccccc2)CC1c1ccccc1F (centres undefined),-0.05
c1ccc(C2CCCC(c3ccccc3)S2)cc1 (centres undefined),4.77*
Cc1c(-c2ccccc2)nc2sc3c(c2c1N)CCCC3,2.34
CC(=O)/C(=C\Nc1ncccn1)S(=O)(=O)c1ccc(Cl)cc1,-1.66
Cc1cc2nc(-c3ccc(N)cc3)oc2cc1C,0.76
O=c1oc(-c2sc3ccccc3c2Cl)nc2cc(Cl)ccc12,-1.07
CCOc1ccccc1Nc1n[nH]c(=S)s1,-0.17
CCOC(=O)C1=C(C)N2CCCN=C2S1,3.34*
CCOC(=O)C1=C(C)NC2=C(C(=O)CC(c3ccccc3)C2)C1c1ccc2c(c1)OCO2 (centres undefined),0.9
CC(=O)Nc1ccc(S(=O)(=O)Oc2c(Cl)cc(C)cc2Cl)cc1,4.54*
CC(=O)O/N=C(\C)c1sc2ccc(Cl)cc2c1C,-0.19
COc1cccc(-c2nnc(SCc3ccc(Cl)cc3)o2)c1,3.12*
COc1ccc2c(c1)c(C(=O)CNc1nc(C)cs1)c(C)n2C,1.61
CS(=O)(=O)c1scc(-c2ccccc2)c1C#N,-1.08
Cc1ccc2c(c1)n(S(=O)(=O)c1ccc(F)cc1)c(=O)n2S(=O)(=O)c1ccc(F)cc1,1.02
O=c1oc(-c2cccc(Br)c2)nc2ccc(O)cc12,-2.37
COC(=O)c1ccc(C2Nc3c(C)cc(C)cc3-c3cc(C)nn32)cc1 (centres undefined),-0.34
O=S(=O)(NC1CCN(Cc2ccccc2)CC1)c1cccs1,10.4
SMILES,Dicer processing
CC1(C)CN=C(N(C(=O)Nc2ccccc2)c2ccc(Cl)cc2)S1,0.85
Cn1ncc(Br)c1NC(=O)/C=C/C(=O)O,-0.54
Cc1nc2ccccn2c1C(=O)NNS(=O)(=O)c1sc2ccc(Cl)cc2c1C,-0.07
c1csc(CNc2nc3ccccc3n2CCN2CCOCC2)c1,2.23
Nc1ccc(Cl)cc1C(=O)NCc1cccs1,21*
O=C(NC1CCCC1)c1cc2n(n1)C(C(F)(F)F)CC(c1ccco1)N2 (centres undefined),-0.7
CCOC(=O)c1cc2c(Cl)cc(Cl)cc2n1C(=O)OC(C)(C)C,-2.31
O=C(CSc1nnc2sc3ccccc3n12)N1CCN(c2ccccc2)CC1,3.69*
COc1cc(OC)cc(N2C(=O)C3CC(C)=C(C)CC3C2=O)c1 (centres undefined),-2.21
Cc1ccc(C2C3=C(CC(c4ccccc4)CC3=O)Nc3nc(C(F)(F)F)nn32)cc1 (centres undefined),3.01*
Cc1nc([N+](=O)[O-])cn1CCc1noc(-c2ccc(F)cc2)n1,0.03
COc1ccc(OC)c(C(=O)CC2(O)C(=O)N(C(C)C)c3ccccc32)c1 (centres undefined),0.57
O=C(O)c1cccnc1,1.18
CCN1C(=O)C2(/C(=C(/O)c3ccc(C)cc3)C(=O)C(=O)N2CCCN2CCOCC2)c2ccccc21 (centres undefined),2.24
CCC(=O)c1cn(CC(=O)N2CCOCC2)c2ccccc12,-0.16
COc1ccccc1Nc1cccccc1=O,2.68
CSc1nnc2c(n1)OC(C)=Nc1ccc(Br)cc1-2,1.93
CCOC(=O)CCCn1c(NCc2ccccc2)nc2c1c(=O)n(C)c(=O)n2C,0.2
CCSc1nnc2c(n1)OC(CC)=Nc1ccccc1-2,-1.21
Cc1cc(C)c2c(c1)-c1cc(C)nn1C(c1cccs1)N2 (centres undefined),-1.88
COc1ccc(/C(O)=C2/C(=O)C(=O)N(CCN(C)C)C23C(=O)N(C)c2ccccc23)cc1 (centres undefined),1.89
CCOC(=O)CSc1nc2nc(C)c([N+](=O)[O-])c(=O)n2[nH]1,-0.08
C/C(=N\NC(N)=O)C1(CC(C)C)CCCCC1,-0.19
COc1ccc(OC)c(CNc2nc3ccccc3n2C)c1,2.54
O=C(Nc1ccc(C(F)(F)F)cc1)Nc1sccc1Cl,1.69
SMILES,Dicer processing
Cc1nn(-c2ccc(F)cc2)c(=O)c2noc(C)c12,1.02
COc1ccccc1NC(=O)CSCc1cnc(C)c(O)c1CO,-0.38
CCSCCOC(=O)C1=C(C)NC2=C(C(=O)CC(c3cccs3)C2)C1c1ccc(F)cc1 (centres undefined),0.18
O=C(CSc1nnc(-c2ccccc2)o1)OCc1ccccc1,3.44*
CC(C)NC(=O)OCc1noc(-c2ccc(Cl)cc2)n1,0.2
CSc1ccc(C2C3=C(CC(C)(C)CC3=O)Nc3cc4c(cc32)OCO4)cc1 (centres undefined),5.11*
CCCN1C(=O)C2(/C(=C(/O)c3ccc(Cl)cc3)C(=O)C(=O)N2CCOC)c2ccccc21 (centres undefined),-1.62
COc1ccc2c(c1)CCC1C2=NN(C)C1c1ccc(C(F)(F)F)cc1 (centres undefined),-0.13
O=C(Cn1nc2sc3ccccc3n2c(=O)c1=O)c1ccc(Cl)cc1,7.1
CCOC(=O)COc1ccc2c(C)cc(=O)oc2c1,-0.73
CCOc1ccc(C(Nc2cc(C)ccn2)c2ccc3cccnc3c2O)cc1OC (centres undefined),5.23*

# Screens (PubChem BioAssay)
